# EPAC2 antag – human EPAC2 antagonism, validation; actives 1.7% (n = 16,000); Q8WZA2; AID 1645886; EPAC2 Rap1B BODIPY-GDP exchange, fluorescence; Potency, µM (top dose mostly 112 µM), for the others: top-dose activity, negative = inhibition, most hits filed as inhibitors;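 note: 100% = activation by cAMP agonist control; nearly all actives have a fitted effect of over 40% in size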
#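 Normalized against a 6.5 mM cAMP agonist control, compounds were tested on 100 nM EPAC2 exchanging Rap1B-bound BODIPY-GDP (250 nM) for 50 uM GDP. Fluorescence drop (ex 480, em 540 nm) was tracked at room temperature over 30 min at 5-min intervals.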
# EPAC1 ag val – validation of human EPAC1 agonists; actives 1% (n = 16,000); Potency, µM, without a hit: max response, positive = active, hits mostly activators; O95398; EPAC1 Rap1b BODIPY-GDP exchange, fluorescence; AID 1645883; note: nearly all actives have a fitted effect of over 70% in size
# * marks the source's active call; other numbers are inactive results; i = inactive; ? = inconclusive; ! = a repeat was not active; [ ] = dose if it differs, or a comment. Sampled rows, rich in hits. Any-hit rate of the full collection: about 2.9%. Calls come from the whole dose curve; as a rule, active = well fitted curve in the direction sought with a large enough effect; inconclusive = small, poorly fitted or top-dose-only effect, or another doubt; inactive = no such curve, though single readings can be large; an effect the other way counts as inactive or inconclusive. Unless noted, % is set by controls: 0 for no effect and ±100 for the full control effect; potency is the fitted concentration of half-maximal effect.
SMILES,EPAC2 antag,EPAC1 ag val
O=c1c(-c2ccccc2)nc2cnc(N3CCOCC3)nc2n1-c1ccccc1,-16.9%,-31.0%
CC1=C(/C=C/C(C)=C/C=C/C(C)=C/C=C/C=C(C)/C=C/C=C(C)/C=C/C2=C(C)C[C@@H](O)CC2(C)C)C(C)(C)C[C@H](O)C1,27.7%,-24.1%
COc1cc(CN2CCC3(CC2)c2ccccc2[C@@H](NC(=O)c2ccccc2OC)[C@@H]3O)ccc1F,-18.4%,-8.3%
CCCC(=O)NCCc1c2n(c3ccc(OC)cc13)CCCc1ccccc1-2,14.1µM*,4.6%
CCN(CC)CCCC(C)Nc1c2ccc(Cl)cc2nc2ccc(OC)cc12 (configuration not stated),5.6%,112µM*!
CN(C)CC(C)(O)c1ccc2c(c1)CN(Cc1cn(C)c3ccccc13)CCO2 (configuration not stated),2.0%,0.1%
COC(=O)C1=C(C)NC(C)=C(C(=O)OC(C)(C)CN(C)CCC(c2ccccc2)c2ccccc2)C1c1cccc([N+](=O)[O-])c1 (configuration not stated),-27.9%,?
CCN(CC)CCCC(C)Nc1cc(/C=C/c2ccccc2Cl)nc2cc(Cl)ccc12 (configuration not stated),-4.3%,18.9%
COc1ccc(CN2CCC3(CC2)c2ccccc2[C@@H](NC(=O)c2ccccc2OC)[C@@H]3O)cc1O,4.4%,-14.1%
C#C[C@@]1(O)CCC2C3CCC4=CC(=O)CCC4C3CC[C@@]21CC (some centres not stated),-20.9%,9.5%
COCCOC(=O)C1=C(C)NC(C)=C(C(=O)OC(C)C)C1c1cccc([N+](=O)[O-])c1 (configuration not stated),?,3.9%
N[C@H](C(=O)O)[C@@H]1CC(Cl)=NO1,33.4%,?
O=S(=O)(O)c1cc(O)c2c(N=Nc3ccc(Nc4ccccc4)c4c(S(=O)(=O)O)cccc34)cc(S(=O)(=O)O)cc2c1,?,9.4%
CC(O)[C@H]1CC[C@H]2[C@@H]3CC[C@@H]4C[C@@H](O)CC[C@]4(C)[C@H]3CC[C@]12C (some centres not stated),-3.0%,19.1%
O=c1c(-c2cccs2)nc2cnc(Oc3ccccc3)nc2n1Cc1cccs1,-22.4%,10.8%
OC1(c2cccnc2)CCN(Cc2ccc3c(c2)CN(Cc2cc4ccccc4s2)CCO3)CC1,-43.1%,?
CN(Cc1ccco1)c1nc(-c2cccc(C#N)c2)nc2ccccc12,-11.9%,100µM*
C#C[C@]1(OC(C)=O)CC[C@H]2[C@@H]3CCC4=C[C@@H](OC(C)=O)CC[C@@H]4[C@H]3CC[C@@]21C,?,44.7µM*!
O=c1oc2c(O)c(O)cc3c(=O)oc4c(O)c(O)cc1c4c23,i,79.4µM*!
COc1cc(C=C2CCC/C(=C\c3ccc(O)c(OC)c3)C2=O)ccc1O,-2.3%,?
Cc1cc(-c2ccnc(-n3ncc(C(=O)NCC4COCCO4)c3C3CC3)n2)c(C)s1 (configuration not stated),-27.2%,14.4%
O.O.O.O.O.O.O.O=S(=O)([O-])[O-].[Co+2],50.1µM*,-31.8%
CN(C)c1ncc2ncc(=O)n(Cc3cccs3)c2n1,44.7µM*,-5.8%
CCCCCCCCCCC/C=C\C(C)(C)/C=C\CCCC(=O)O,35.5µM*!,-58.0%
COc1ccc(-c2nc3cnc(Nc4ccccc4)nc3n(Cc3cccs3)c2=O)cc1,-10.8%,-10.0%
SMILES,EPAC2 antag,EPAC1 ag val
CCCCC[C@H](O)CC[C@H]1[C@H](O)CC(=O)[C@@H]1CCCCCCC(=O)O,-18.3%[11.4 µM],-13.6%
C=CC1=C(C(=O)O)N2C(=O)[C@@H](NC(=O)/C(=N/OCC(=O)O)c3csc(N)n3)[C@H]2SC1 (stereo in doubt),-18.5%[56.6 µM],-17.9%
Cc1cccc(N(C)C(=S)Oc2ccc3c(c2)CCC3)c1,-12.1%,23.9%
CC(C)C(=O)NCC1CCC2(CCN(Cc3ccc(-c4ccccc4Cl)o3)CC2)O1 (configuration not stated),-8.7%,11.8%
COC(=O)c1cccc(C(=O)NCc2nc(-c3cccc(NC(=O)c4ccoc4C)c3)oc2C)c1,-3.4%,13.7%
Cc1cccc(CNc2nc(-c3ccc4c(c3)OCO4)nc3ccccc23)c1,?,112µM*
CC(c1ccon1)N(C)C(=O)c1cnn(-c2ncc3c(n2)-c2ccccc2CC3)c1C1CC1 (configuration not stated),-37.0%,-4.8%
O=C(NNCS(=O)(=O)O)c1ccncc1,i,56.2µM*
Clc1ccccc1C(c1ccccc1)(c1ccccc1)n1ccnc1,11.2µM*!,?
CN(C)c1ncc2nc(-c3cc(F)cc(F)c3)c(=O)n(Cc3cccs3)c2n1,-22.0%,112µM*
C=CC(C)(C)c1[nH]c2ccccc2c1C1=C(O)C(=O)C(c2c[nH]c3c(CC=C(C)C)cccc23)=C(O)C1=O,44.7µM*,-14.1%
CC(C)(C)C1(O)CCN2CC3c4ccccc4CCc4cccc(c43)C2C1 (configuration not stated),-10.9%,9.1%
Brc1c(Br)c(Br)c2[nH]cnc2c1Br,-1.3%,-9.0%
CN(C)c1ccc(C(=C2C=CC(=[N+](C)C)C=C2)c2c(O)c(S(=O)(=O)[O-])cc3cc(S(=O)(=O)O)ccc23)cc1,56.2µM*,-36.4%
CC(O)(COc1ccccc1)c1ccc2c(c1)CN(Cc1cccn1-c1ccccn1)CCO2 (configuration not stated),-15.9%,-5.5%
COc1ccccc1-c1ccc2ncnc(N(C)Cc3ccco3)c2c1,50.1µM*,?
O=c1c(-c2cc(F)cc(F)c2)nc2cnc(N3CCOCC3)nc2n1Cc1cccs1,-1.9%,-30.4%
CN(Cc1ccco1)c1ncncc1-c1ccccc1Cl,5.2%,?
CC(C)(C)C(=O)OCC(=O)[C@H]1CC[C@H]2[C@@H]3CCC4=CC(=O)CC[C@]4(C)[C@H]3CC[C@]12C,-17.0%,-23.9%
Clc1ccccc1-c1nccc(-n2ccnc2)n1,-21.2%,18.4%
O=C(O)c1ccccc1Nc1ccccc1,-11.5%,-1.6%
Cc1ccccc1CNc1ncnc2c1ncn2[C@@H]1O[C@H](CO)[C@@H](O)[C@H]1O,7.7%,-25.8%
COc1ccc(-c2nc3cc(C)ccc3cc2CN(C(=O)c2cccs2)C2CC2)cc1OC,?,23.8%
COc1cccc(C(=O)N(Cc2cc3ccc(C)cc3nc2N(C)C)C2CC2)c1OC,14.1µM*,-1.9%
Cc1cc2c(c(-c3nc4ccccc4s3)c1)OC(CNC(=O)CCc1cccnc1)C2 (configuration not stated),?,16.6%
COc1ccc2ccccc2c1CN1CCC2(CCC(CNC(=O)c3ccccc3)O2)CC1 (configuration not stated),9.1%,-15.5%
